Our source for the growth values is PubChem BioAssay (NCI).

This is part of a sample that, as a whole, favours compounds with a hit. Of some 83,000 tested, about 20% had one in any assay.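 Single-concentration screen, 48 h exposure, 96-well plates. Endpoint: percent growth. Below 10 = active.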 A number with no mark means an inactive call. The source made the active and inactive calls.

Holding throughout (test): NCI-60 one-dose screen, 48 h (100 = growth as untreated, 0 = no growth, -100 = all killed)
Details in all cases: 10 µM unless noted

The subject of assay [1] is SK-MEL-2 melanoma.
The test system of assay [2] is EKVX NSCLC.
The test system of assay [3] is SN12C renal.
The test system of assay [4] is UO-31 renal.
Assay [5] concerns TK-10 renal.
For assay [6], the system named is ACHN renal.
Assay [7] concerns A498 renal.
Assay [8] has as its system CCRF-CEM leukemia.
The subject of assay [9] is MOLT-4 leukemia.
Assay [10] concerns SR leukemia.
The test system of assay [11] is RPMI-8226 leukemia.
Assay [12] concerns OVCAR-8 ovarian.
Assay [13] has as its system OVCAR-5 ovarian.
The test system of assay [14] is OVCAR-4 ovarian.
Assay [15] relates to SK-OV-3 ovarian.
Assay [16] concerns IGROV1 ovarian.
The test system of assay [17] is OVCAR-3 ovarian.
Assay [18] relates to HS 578T breast.
In assay [19] the test system is NCI/ADR-RES ovarian.

As to `O=C(OC(CO)C(=O)NC12CC3CC(CC(C3)C1)C2)c1ccc(Cl)cc1` (stereo not drawn), the growth is 106% in assay [1]; 96.9% in assay [2]; 109% in [3]; 88.7% in assay [4]; 102% in assay [5]; 100% in [6]. The growth is 103% in [7]; 88.8% in [8]; 98.7% in assay [9]; 84.7% in assay [10]; 98% in assay [11]; 100% in [12]. For the same compound, the growth is 96.3% in assay [13]; 101% in assay [14]; 107% in assay [15]; 109% in assay [16]; 115% in assay [17]; 99.5% in assay [18]. The growth in assay [19] was 107%.
With `C/C(=N\O)c1ccc(Cl)cc1`, the growth in assay [1] was 120%; in assay [2], 103%; in [3], 99%; in assay [4], 91.4%; in [5] it was 107%; in assay [6] it was 105%. In addition, the growth was 111% in assay [7]; 118% in assay [8]; 86.3% in assay [9]; 78.1% in assay [10]; 107% in assay [11]; 88.6% in assay [12]. For the same compound, the growth in assay [13] is 118%; in assay [14], 109%; in assay [15] it was 108%; in [16], 155%; in assay [17], 113%; in assay [18], 90.4%. The growth in assay [19] was 108%.
Regarding `CN(C)CCNC(=O)c1ccc(-c2nc3ccc4[nH]ncc4c3c3c2C2CCC3C2)cc1` (stereo not drawn), the growth was -5.51% (active) in assay [1]; 68.4% in assay [2]; 10.2% in assay [3]; 8.05% (active) in assay [4]; 83% in assay [5]; 17.4% in assay [6]. For the same compound, the growth was -20.9% (active) in [7]; 6.57% (active) in assay [8]; -8.33% (active) in [9]; 1.91% (active) in assay [10]; -5.84% (active) in [11]; 20.8% in assay [12]. Besides, the growth in [13] is 96%; in [14], 48.6%; in assay [15], 1.15% (active); in assay [16], 16.4%; in assay [17], 20.9%; in [18], 9.56% (active). In addition, the growth in assay [19] was 77.7%.
On to `Cc1cc(=O)n(C(=O)Nc2ccccc2Cl)c2cc(O)ccc12`, for which the growth was 118% in [1]; 108% in assay [2]; 98.5% in assay [3]; 76.9% in assay [4]; 101% in [5]; 100% in assay [6]. In addition, the growth is 109% in assay [7]; 93.9% in assay [8]; 97.8% in [11]; 95.5% in [12]; 102% in assay [13]; 107% in assay [14]. Moreover, the growth in assay [15] was 95%; in [16], 104%; in [17], 106%; in [18], 98.7%; in assay [19], 99.9%.
In the case of `O=c1c2cccc3c(N4CCCC4)ccc(c32)c2nc3ccccc3n12`, the growth in assay [1] was 113%; in [2] it was 75.9%; in [3], 64.8%; in assay [4], 56.2%; in assay [5], 87.6%; in assay [6], 52.3%. Besides, the growth is 38% in [7]; 53.7% in assay [8]; 2.57% (active) in [9]; 75.7% in assay [11]; 66% in [12]; 106% in assay [13]. The growth is 78.8% in assay [14]; 79.1% in assay [15]; 57.1% in [16]; 98.2% in assay [17]; 67.2% in assay [18]; 83% in [19].
With `CN(C)CC(C)(C)C(=O)/C=C/c1ccccc1`, the growth in [1] is -74.2% [25 µM] (active); in assay [2], -18.5% [25 µM] (active); in [3], -34.1% [25 µM] (active); in assay [4], -90.3% [25 µM] (active); in assay [5], -9.48% [25 µM] (active); in assay [6], -71.4% [25 µM] (active). In addition, the growth in [7] was -14.7% [25 µM] (active); in [8], 2.8% [25 µM] (active); in [9], -5.22% [25 µM] (active); in [10] it was -16.5% [25 µM] (active); in assay [11] it was -23.4% [25 µM] (active); in assay [12], -47.1% [25 µM] (active). Besides, the growth in assay [13] is -12% [25 µM] (active); in assay [14] it was -19.5% [25 µM] (active); in assay [15], -20.1% [25 µM] (active); in [16], -16.7% [25 µM] (active); in assay [17], -18.5% [25 µM] (active); in assay [18], -2.87% [25 µM] (active). Further, the growth in [19] was -9% [25 µM] (active).
For `C=C1CC[C@@H]2[C@](C)(COC(C)=O)[C@H](OC(C)=O)CC[C@@]2(C)[C@@H]1CC(Nc1ccc(S(=O)(=O)Nc2ncccn2)cc1)C1=CCOC1=O` (stereo partly drawn), the growth was 41.9% in assay [1]; 68.3% in [2]; 7.64% (active) in assay [3]; -17.9% (active) in assay [4]; 35.1% in [5]; -56.1% (active) in assay [6]. Further, the growth in assay [7] is 79%; in assay [8], -26.3% (active); in [9], -8.69% (active); in assay [10] it was -4.43% (active); in assay [11], -12.7% (active); in assay [12], 3.81% (active). The growth was -1.98% (active) in [13]; 42.7% in [14]; 84.7% in assay [15]; 7.21% (active) in [16]; -80.6% (active) in assay [17]; 16.1% in assay [19].
For `Nc1ncnc2c1C(c1ccccc1)c1ccc3ccccc3c1O2` (stereo not drawn), the growth in [1] was 91.1%; in [2], 90.6%; in assay [3] it was 73.6%; in [4] it was 56.5%; in assay [5], 96%; in assay [6], 80.9%. Besides, the growth is 94.7% in assay [7]; 91.6% in assay [8]; 68.4% in assay [9]; 55.1% in [10]; 80.8% in [11]; 79.6% in assay [12]. For the same compound, the growth in assay [13] is 99%; in assay [14], 86.5%; in [15] it was 64.7%; in assay [16] it was 77.8%; in [17] it was 93.9%; in assay [18], 93.7%. For the same compound, in assay [19], the growth is 80.9%.
